Legend:
Assay in all cases: log2 ratio of Biotin-Ahx-Ub-VS probe labelling (fragment/DMSO); higher = less target engagement (more negative = stronger competition), active = hit call of the paper (q ≤ 0.05, log2 ratio ≤ -1)
Conditions in all cases: compound concentration: 200 uM; treatment time: 3 h
[1] = target: USP34 (UniProt Q70CQ2)
Method in brief: (§1)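 The table lists average log2 ratios of fragment over vehicle, from an unpaired t-test on global-median-normalised Spectronaut label-free quantities. Proteins with ≥2 unique peptides were used. Samples were HEK293T lysate (495 µg) treated in triplicate with fragment at 200 µM or vehicle for 3 h, then with Biotin-Ahx-Ub-VS (0.5 µM final) for 1 h, with labelled DUBs NeutrAvidin-enriched and run by diaPASEF LC-MS/MS.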

[2] = target: T1, USP36 (UniProt Q9P275)
T1 sequence (whole entry): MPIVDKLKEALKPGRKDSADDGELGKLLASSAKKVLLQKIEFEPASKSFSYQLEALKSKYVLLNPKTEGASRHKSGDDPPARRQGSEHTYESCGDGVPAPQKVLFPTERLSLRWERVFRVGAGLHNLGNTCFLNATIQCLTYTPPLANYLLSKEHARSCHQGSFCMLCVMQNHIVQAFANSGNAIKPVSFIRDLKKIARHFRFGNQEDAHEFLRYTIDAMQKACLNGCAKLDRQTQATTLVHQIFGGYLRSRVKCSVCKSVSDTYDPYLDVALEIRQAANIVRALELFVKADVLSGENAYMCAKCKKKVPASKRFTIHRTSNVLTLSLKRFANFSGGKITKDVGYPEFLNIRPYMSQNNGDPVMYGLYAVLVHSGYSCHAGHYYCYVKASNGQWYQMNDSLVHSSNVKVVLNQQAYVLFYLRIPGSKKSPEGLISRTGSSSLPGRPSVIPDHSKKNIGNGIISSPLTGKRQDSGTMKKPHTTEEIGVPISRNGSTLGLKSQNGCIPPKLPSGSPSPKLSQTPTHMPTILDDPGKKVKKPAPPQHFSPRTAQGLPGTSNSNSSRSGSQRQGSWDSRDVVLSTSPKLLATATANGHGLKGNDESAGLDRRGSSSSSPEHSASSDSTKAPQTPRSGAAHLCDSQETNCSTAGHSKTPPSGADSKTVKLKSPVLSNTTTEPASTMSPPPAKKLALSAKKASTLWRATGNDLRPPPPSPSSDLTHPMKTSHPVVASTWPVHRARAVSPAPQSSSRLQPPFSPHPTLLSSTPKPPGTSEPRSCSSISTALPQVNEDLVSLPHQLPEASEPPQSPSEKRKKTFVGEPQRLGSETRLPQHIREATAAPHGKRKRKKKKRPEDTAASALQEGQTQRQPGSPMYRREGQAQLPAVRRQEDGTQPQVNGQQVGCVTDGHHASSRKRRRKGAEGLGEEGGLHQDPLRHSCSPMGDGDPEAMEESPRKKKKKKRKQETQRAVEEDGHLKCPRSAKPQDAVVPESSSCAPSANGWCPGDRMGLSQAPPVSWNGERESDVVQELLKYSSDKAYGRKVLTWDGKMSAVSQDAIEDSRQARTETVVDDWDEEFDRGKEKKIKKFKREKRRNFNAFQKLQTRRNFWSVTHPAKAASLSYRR
Method in brief: as §1

[3] = target: T2, USP38 (UniProt Q8NB14)
T2 sequence (whole entry): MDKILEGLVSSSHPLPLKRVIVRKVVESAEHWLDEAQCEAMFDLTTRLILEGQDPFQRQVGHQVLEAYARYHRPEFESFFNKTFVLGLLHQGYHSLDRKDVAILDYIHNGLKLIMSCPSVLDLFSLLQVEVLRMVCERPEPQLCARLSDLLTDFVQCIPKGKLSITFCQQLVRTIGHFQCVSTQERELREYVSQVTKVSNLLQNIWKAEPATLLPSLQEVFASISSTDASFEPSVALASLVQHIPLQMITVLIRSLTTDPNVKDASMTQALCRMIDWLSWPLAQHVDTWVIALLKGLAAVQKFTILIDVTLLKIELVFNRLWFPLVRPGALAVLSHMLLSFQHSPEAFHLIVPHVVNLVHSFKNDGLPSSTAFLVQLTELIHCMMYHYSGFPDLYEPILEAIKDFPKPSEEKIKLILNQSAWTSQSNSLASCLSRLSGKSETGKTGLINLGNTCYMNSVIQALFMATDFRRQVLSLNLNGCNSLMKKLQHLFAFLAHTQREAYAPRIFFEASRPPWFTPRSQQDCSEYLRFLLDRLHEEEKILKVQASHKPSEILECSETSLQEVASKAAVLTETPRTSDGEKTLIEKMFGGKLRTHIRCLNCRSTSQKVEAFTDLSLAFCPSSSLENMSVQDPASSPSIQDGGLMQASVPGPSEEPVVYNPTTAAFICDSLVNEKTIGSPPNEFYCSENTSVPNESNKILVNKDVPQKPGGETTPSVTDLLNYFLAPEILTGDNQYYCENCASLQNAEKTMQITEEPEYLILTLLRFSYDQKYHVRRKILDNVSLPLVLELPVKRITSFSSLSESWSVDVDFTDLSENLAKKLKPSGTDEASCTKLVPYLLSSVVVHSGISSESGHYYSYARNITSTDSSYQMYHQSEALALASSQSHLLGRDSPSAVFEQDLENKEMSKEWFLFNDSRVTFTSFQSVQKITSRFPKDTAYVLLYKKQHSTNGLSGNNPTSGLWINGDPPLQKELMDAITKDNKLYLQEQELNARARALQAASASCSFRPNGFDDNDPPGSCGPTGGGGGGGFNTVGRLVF
Method in brief: as §1

[4] = target: T3, USP39 (UniProt Q53GS9)
T3 sequence (whole entry): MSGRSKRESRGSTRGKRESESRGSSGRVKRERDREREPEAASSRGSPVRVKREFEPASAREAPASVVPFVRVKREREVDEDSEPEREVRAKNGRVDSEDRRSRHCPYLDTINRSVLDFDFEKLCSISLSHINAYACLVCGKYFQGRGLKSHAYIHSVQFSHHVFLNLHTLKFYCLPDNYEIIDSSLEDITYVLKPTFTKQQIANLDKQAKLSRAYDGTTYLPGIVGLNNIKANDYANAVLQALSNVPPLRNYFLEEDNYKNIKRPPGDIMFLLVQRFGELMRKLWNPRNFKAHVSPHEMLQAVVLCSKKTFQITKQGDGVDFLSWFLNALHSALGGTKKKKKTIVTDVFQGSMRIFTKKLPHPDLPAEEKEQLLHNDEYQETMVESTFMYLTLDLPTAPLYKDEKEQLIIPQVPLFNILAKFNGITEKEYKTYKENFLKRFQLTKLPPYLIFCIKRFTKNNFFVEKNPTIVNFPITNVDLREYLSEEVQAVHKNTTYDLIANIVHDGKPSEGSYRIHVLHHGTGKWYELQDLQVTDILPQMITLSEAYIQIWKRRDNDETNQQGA
Method in brief: as §1

[5] = target: T4, USP4 (UniProt Q13107)
T4 sequence (whole entry): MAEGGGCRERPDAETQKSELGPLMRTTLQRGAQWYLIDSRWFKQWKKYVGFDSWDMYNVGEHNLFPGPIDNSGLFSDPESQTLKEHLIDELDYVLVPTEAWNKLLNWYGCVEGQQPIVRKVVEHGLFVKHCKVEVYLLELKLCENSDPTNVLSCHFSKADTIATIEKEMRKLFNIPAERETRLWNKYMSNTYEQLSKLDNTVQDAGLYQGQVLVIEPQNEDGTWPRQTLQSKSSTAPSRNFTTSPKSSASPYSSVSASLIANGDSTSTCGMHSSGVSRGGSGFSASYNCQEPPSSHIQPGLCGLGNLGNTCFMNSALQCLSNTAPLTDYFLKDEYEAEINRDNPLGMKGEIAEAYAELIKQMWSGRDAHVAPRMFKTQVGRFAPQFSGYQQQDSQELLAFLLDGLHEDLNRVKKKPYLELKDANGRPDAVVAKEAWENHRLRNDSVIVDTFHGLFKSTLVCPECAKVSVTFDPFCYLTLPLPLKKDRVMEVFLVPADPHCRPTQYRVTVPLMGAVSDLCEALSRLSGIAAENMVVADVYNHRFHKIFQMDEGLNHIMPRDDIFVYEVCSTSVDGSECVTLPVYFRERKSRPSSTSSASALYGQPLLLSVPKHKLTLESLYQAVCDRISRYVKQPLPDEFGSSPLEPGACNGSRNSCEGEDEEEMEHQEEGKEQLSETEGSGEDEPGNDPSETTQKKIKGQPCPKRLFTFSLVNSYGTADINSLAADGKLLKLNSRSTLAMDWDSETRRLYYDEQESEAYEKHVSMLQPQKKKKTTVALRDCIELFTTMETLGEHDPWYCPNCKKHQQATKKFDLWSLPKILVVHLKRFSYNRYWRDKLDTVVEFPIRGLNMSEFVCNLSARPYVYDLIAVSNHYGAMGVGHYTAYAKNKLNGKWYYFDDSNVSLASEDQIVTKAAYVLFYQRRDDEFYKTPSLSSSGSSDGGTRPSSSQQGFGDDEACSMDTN
Method in brief: as §1

Measured: log2 ratio of Biotin-Ahx-Ub-VS probe labelling

Chain of USP34 (Q70CQ2 whole entry, the tested form may be a part): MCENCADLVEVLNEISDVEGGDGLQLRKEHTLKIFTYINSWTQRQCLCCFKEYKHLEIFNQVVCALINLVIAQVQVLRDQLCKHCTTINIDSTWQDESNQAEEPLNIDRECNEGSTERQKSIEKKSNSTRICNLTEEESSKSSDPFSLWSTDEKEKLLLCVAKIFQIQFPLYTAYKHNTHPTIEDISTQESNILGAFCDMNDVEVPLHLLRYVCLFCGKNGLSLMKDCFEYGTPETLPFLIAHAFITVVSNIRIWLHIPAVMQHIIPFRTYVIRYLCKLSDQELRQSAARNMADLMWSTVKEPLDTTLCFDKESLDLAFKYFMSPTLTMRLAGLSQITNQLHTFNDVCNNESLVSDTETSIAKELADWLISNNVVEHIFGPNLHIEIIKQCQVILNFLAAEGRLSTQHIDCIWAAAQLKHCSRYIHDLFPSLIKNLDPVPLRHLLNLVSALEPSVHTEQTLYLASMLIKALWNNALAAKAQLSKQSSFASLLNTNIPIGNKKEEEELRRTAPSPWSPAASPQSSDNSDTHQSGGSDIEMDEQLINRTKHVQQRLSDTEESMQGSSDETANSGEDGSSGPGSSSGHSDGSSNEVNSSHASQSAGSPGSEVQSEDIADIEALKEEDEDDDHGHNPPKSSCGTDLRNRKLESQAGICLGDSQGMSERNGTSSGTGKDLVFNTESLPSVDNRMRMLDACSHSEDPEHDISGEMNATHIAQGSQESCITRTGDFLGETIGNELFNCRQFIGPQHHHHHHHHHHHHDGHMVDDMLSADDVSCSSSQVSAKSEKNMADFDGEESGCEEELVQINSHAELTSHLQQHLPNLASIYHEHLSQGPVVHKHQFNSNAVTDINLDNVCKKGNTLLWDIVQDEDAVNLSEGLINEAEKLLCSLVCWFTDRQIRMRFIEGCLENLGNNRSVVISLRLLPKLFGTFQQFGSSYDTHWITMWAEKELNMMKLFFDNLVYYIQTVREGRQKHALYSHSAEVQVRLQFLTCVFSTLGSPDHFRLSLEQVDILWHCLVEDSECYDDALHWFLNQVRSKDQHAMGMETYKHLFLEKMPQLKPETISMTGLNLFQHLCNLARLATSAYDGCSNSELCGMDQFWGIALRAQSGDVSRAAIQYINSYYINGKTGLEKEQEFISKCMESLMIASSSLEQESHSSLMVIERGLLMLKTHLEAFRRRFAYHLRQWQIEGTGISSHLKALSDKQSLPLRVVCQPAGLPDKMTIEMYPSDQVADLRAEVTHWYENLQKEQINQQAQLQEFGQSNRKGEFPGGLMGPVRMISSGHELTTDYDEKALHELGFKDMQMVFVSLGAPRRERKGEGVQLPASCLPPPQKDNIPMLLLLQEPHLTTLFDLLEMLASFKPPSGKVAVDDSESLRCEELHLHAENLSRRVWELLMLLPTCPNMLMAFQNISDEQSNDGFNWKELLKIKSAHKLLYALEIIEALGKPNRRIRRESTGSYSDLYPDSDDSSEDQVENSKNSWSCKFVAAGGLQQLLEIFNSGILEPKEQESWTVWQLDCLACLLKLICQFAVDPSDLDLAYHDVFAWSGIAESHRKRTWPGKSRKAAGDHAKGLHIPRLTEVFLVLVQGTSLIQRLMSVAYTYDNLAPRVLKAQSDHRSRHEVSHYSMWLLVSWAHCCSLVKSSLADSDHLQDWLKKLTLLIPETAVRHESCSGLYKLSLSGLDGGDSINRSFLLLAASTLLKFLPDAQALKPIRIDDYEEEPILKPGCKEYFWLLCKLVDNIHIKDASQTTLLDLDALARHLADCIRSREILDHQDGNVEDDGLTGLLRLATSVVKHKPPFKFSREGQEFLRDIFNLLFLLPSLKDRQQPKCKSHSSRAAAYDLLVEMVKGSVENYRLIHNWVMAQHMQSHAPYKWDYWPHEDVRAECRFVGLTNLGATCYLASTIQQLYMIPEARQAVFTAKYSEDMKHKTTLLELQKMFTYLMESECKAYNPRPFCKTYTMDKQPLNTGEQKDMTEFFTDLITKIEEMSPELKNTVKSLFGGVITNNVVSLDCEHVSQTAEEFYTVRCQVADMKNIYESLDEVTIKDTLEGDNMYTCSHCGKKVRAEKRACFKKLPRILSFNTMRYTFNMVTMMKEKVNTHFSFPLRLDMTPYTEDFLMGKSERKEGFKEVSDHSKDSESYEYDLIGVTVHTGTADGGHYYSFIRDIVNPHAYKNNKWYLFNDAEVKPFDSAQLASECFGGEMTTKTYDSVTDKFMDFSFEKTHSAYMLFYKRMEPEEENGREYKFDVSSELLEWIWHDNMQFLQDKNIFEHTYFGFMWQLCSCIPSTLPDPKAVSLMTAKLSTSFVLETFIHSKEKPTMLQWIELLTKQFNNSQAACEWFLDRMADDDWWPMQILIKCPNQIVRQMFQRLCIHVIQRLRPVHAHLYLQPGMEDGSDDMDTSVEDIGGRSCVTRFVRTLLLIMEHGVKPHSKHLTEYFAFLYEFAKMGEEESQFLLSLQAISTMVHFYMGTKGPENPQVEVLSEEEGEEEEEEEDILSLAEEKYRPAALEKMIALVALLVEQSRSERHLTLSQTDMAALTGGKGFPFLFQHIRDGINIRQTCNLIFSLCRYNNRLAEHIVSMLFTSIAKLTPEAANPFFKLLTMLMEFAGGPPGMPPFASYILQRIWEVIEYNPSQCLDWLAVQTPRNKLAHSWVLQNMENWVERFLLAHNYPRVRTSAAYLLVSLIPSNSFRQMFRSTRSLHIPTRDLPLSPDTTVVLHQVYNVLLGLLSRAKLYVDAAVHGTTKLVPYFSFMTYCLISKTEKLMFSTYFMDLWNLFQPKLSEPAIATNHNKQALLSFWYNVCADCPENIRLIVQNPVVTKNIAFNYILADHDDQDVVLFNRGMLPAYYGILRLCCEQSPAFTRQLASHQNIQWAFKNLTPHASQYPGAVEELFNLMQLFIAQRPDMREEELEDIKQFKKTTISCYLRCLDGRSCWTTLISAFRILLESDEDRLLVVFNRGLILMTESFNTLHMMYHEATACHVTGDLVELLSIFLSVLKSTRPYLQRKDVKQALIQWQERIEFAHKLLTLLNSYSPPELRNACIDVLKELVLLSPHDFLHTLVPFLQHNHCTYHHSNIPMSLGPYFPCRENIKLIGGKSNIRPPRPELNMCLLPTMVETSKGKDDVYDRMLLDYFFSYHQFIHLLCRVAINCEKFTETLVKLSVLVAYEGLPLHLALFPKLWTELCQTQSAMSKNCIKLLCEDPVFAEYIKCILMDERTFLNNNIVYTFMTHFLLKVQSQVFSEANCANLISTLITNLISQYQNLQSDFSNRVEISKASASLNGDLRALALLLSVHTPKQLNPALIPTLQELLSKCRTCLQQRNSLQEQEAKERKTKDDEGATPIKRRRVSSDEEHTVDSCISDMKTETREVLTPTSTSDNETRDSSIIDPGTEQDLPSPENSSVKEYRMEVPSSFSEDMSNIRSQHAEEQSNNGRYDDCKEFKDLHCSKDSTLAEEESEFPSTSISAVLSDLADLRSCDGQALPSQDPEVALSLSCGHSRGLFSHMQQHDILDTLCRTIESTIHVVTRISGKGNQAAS

CC(=O)C1CCCCN1C(=O)CCl (stereo not given)
inactive: [1] -0.216 | [2] -0.0205 | [3] -0.0979 | [4] -0.37 | [5] -0.0834

Reference: the supplement of paper PMC11732987, “Enantioselective OTUD7B fragment discovery through chemoproteomics screening and high-throughput optimisation” (Communications Chemistry, 2025)
